# LASV entry inh: qHTS for Inhibitors of binding or entry into cells for Lassa Virus | Potency, µM (doses to about 49.2 µM), without a hit: at the highest dose activity change, negative = inhibition, most hits filed as inhibitors | 18,000 tested, 4.1% active | Lassa virus pseudotyped entry inhibition, cell-based qHTS
# MARV entry inh: qHTS for Inhibitors of binding or entry into cells for Marburg Virus. Marburg virus pseudotype entry/binding inhibition, cell-based. Potency, µM (series often up to 49.2 µM), without a hit: at the top dose activity change, negative = inhibition, most hits filed as inhibitors. AID 720532, 2013. 18,000 tested, 6.5% active
# Starred values were filed as active, the others as inactive; ? = inconclusive; . = not tested or not shown; ! = a repeat was not active; [ ] = another dose, or the depositor's remark. Rows were chosen to be rich in hits. Some 7.1% of all compounds tested hit in one or more screens of this group. Calls come from the whole dose curve; tested in HEK293 cells. % is set by controls: 0 for no effect and ±100 for the full control effect; potency is the fitted concentration of half-maximal effect.
SMILES,LASV entry inh,MARV entry inh
COCCNc1nc(-c2ccc(N(C)C)cc2)nc2ccccc12,4.0%,?
CC1=C(/C=C/C(C)=C/C=C/C(C)=C/C(=O)Nc2ccc(O)cc2)C(C)(C)CCC1,7.08µM*!,?
C=CCNC1=C2C[C@@H](C)C[C@H](OC)[C@H](O)[C@@H](C)/C=C(\C)[C@H](OC(N)=O)[C@@H](OC)/C=C/C=C(\C)C(=O)NC(=CC1=O)C2=O,2.24µM*,1.78µM*
C#C[C@]1(O)CC[C@H]2[C@@H]3CCC4=CC(=O)CC[C@@H]4[C@H]3C(=C)C[C@@]21CC,-20.3%,7.9%
CCn1c(-c2nonc2N)nc2ccc(F)cc21,-9.9%,?
C[C@@H]1[C@@H](c2ccccc2)Oc2c(Cl)cccc2S(=O)(=O)N1Cc1ccc(F)cc1F,3.5%,8.1%
CN(C)c1cccc(CN2CCN(c3ccccc3)CC2)c1,-29.3%,-22.3%
COc1ccc(CC2NC[C@H](O)[C@H]2OC(C)=O)cc1 (some centres not stated),0.316µM*,0.316µM*
COC(=O)CC=C1c2ccc(OC)cc2[C@@H](OC)[C@@H]1C,.,3.5%[8.59 µM]
CCO[C@H](c1cc(OC)cc([N+](=O)[O-])c1OC)[C@H](C)[C@@H](OC)[C@H](C)C=CCC(=O)OC,-6.4%[8.59 µM],1.2%[8.59 µM]
CN(C)CCC=C1c2ccccc2CCc2ccccc21,?,10µM*
COc1ccc(COC(=O)NN=C2C[C@@H](O)[C@@H](O)[C@@H]3[C@H]4C(=O)N(C[C@@H]5CCCO5)C(=O)[C@@H]4CC[C@@H]23)cc1,?,6.3%[8.59 µM]
COC(=O)N[C@H](C(C(=O)OC)=C(C)NCc1ccccc1)c1ccc(Cl)cc1,26.6%[8.59 µM],-16.7%[8.59 µM]
CC#CCN1C(=O)NC(c2ccccc2)C(C(=O)OC)=C1C (configuration not stated),8.1%[8.59 µM],?
O=c1[nH]c2ccccc2n1C1CCN(Cc2ccc(-c3[nH]c4cc5ncnc5cc4nc3-c3ccccc3)cc2)CC1,17.8µM*,7.08µM*
COc1ccc(/C=C/c2cc(OC)cc(=O)o2)cc1,8.91µM*,1.78µM*
C[C@H]1CC[C@H]2C(=O)N[C@H](Cc3ccccc3)C(=O)N2[C@H]1c1ccccc1,9.1%[8.59 µM],-17.3%[8.59 µM]
C#CCN1C(=O)[C@]2(OCCC=C[C@H]2C)c2c(Br)cccc21,0.7%[8.59 µM],?
Oc1ccc2c3c1O[C@H]1[C@@H](O)CC[C@]4(O)[C@H](C2)N(CC2CCC2)CC[C@@]314,-2.5%[17.8 µM],-13.1%[17.8 µM]
CN(C)c1ccc(-c2nc(NC3CCNCC3)c3ccccc3n2)cc1,-27.8%,14.1µM*
COc1ccc2cc3[n+](cc2c1OC)CCc1cc2c(cc1-3)OCO2,11.2µM*!,10µM*!
O=C1[C@H]2[C@@H]3[C@@H](O)[C@H](O)CC(=NOCc4ccccc4)[C@@H]3CC[C@H]2C(=O)N1C1CCCCC1,.,-13.6%[8.59 µM]
C=CCO[C@@H](Cn1ccnc1)c1ccc(Cl)cc1Cl,-0.8%[17.8 µM],-4.7%[17.8 µM]
CCCCC/C=C\C/C=C\C/C=C\C/C=C\CCCC(=O)N(Cc1ccc(O)c(Cl)c1)Cc1ccc(O)c(Cl)c1,0.0794µM*,?
COc1ccc2cc1Oc1ccc(cc1)CC1c3cc(c(OC)cc3CCN1C)Oc1c(OC)c(OC)cc3c1C(C2)N(C)CC3 (configuration not stated),11.2µM*,1.58µM*
SMILES,LASV entry inh,MARV entry inh
COC(=O)[C@@]12Cc3ccccc3[C@H]1C[C@H](C)[C@@H](C)N2C(=O)C(F)(F)F,-3.0%[8.59 µM],3.2%[8.59 µM]
COc1cccc([C@@H]2NC(=O)CC=C[C@H](C)[C@H](c3cccc(OC)c3)NC(=O)CC=C[C@H]2C)c1,5.4%[8.59 µM],15.8%[8.59 µM]
Cc1nnc2n1-c1sc(CCc3ccc(CC(C)C)cc3)cc1C(c1ccccc1Cl)=NC2C (configuration not stated),7.94µM*,14.1µM*
O=C1CC[C@]2(O)[C@H]3Cc4ccc(O)c5c4[C@@]2(CCN3CC2CC2)[C@@H]1O5,-14.0%[17.8 µM],6.5%[17.8 µM]
COC(=O)CC(Oc1c(C)n(C)c2ccccc2c1=O)c1ccccc1 (configuration not stated),-6.0%[8.59 µM],-4.7%[8.59 µM]
Oc1c(Cl)cc(Cl)c2cccnc12,?,12.6µM*
C=CC[C@@]1(c2ccc(OC)cc2)Oc2ccccc2C2=NCCN=C21,15.1%[8.59 µM],?
C[C@H]1[C@@H](c2ccccc2)Oc2c(Cl)cccc2S(=O)(=O)N1Cc1ccc(Cl)cc1,-8.1%,-24.3%
CC(C)(C)[Si](C)(C)OCCC[C@@H]1C[C@H]2C=CCOP(=O)(O1)O2,-2.4%,14.2%
COc1ccc2c(c1)[C@H](C=Cc1ccccc1)[C@@H]([C@H](O)CO)O2,-6.3%[8.59 µM],17.3%[8.59 µM]
O=S1(=O)C=CCN1Cc1ccccc1,38.2%,6.0%
COc1ccc(C=CC2=CC3(C)CC2(C)C(c2ccc(OC)cc2)CC3=O)cc1 (configuration not stated),8.9%[8.59 µM],-12.8%[8.59 µM]
C=C(C)C(=O)C=CCCCC=CC(=O)OCC,6.7%[8.59 µM],7.0%[8.59 µM]
Cn1cnc2c(NCc3ccccc3)nc(NCCO)nc21,-1.5%,2.5%
CCCCCCCCOc1ccc(C(=O)c2ccccc2)c(O)c1,-20.3%,-2.5%
O=C1C=CC2=C3c4cc(O)c(O)cc4CC3(O)COC2=C1O (configuration not stated),-15.7%,3.16µM*
COc1c2c(cc3c1OCO3)C13C=CC(OC)CC1N(C2)CC3O (configuration not stated),1.8%,4.6%
O=C1CC[C@@]2(O)[C@H]3Cc4ccc(O)c5c4[C@@]2(CCN3CC2CC2)[C@H]1O5,2.0%,-28.2%
COc1ccc(CN2CCCC(c3nc(C)ncc3-c3ccc(F)cc3)C2)c(OC)c1OC (configuration not stated),-8.5%,-14.6%
CC(=O)OC[C@H]1O[C@H](CCON=C(C)CCN2CCc3nc(-c4ccccc4)c(-c4ccccc4)cc3C2)C=C[C@H]1OC(C)=O,12.9%[8.59 µM],?
C[C@H]1CCCC(=O)N[C@@H](c2ccccc2)[C@@H](C)CCCC(=O)N[C@@H]1c1ccccc1,16.7%[8.59 µM],28.8%[8.59 µM]
c1ccc2c(c1)Sc1ccccc1N2CC1CN2CCC1CC2 (configuration not stated),?,12.6µM*
C=CCOC(=O)N[C@@H](c1coc2ccccc2c1=O)[C@@H](C)C=CCC(=O)OC,-10.6%[8.59 µM],-3.2%[8.59 µM]
COCC(=O)O[C@]1(CCN(C)CCCc2nc3ccccc3[nH]2)CCc2cc(F)ccc2[C@@H]1C(C)C,20µM*,8.91µM*
CCC1OC(=O)C(C)[C@@H](O[C@H]2C[C@@](C)(OC)C(O)C(C)O2)C(C)[C@@H](O[C@@H]2OC(C)CC(N(C)C)C2O)[C@@](C)(O)CC(C)CN(C)C(C)C(O)[C@]1(C)O (some centres not stated),?,0.631µM*
SMILES,LASV entry inh,MARV entry inh
Cc1ccc2c(=O)c3ccccc3n(CCCN)c2c1C,10µM*!,10µM*
CC[C@H](C)[C@@H]1NC(=O)[C@@H]2CSCCS(=O)(=O)N2C1=O,5.5%,19.3%
COC(=O)C(C(C)=O)[C@@H](NC(=O)NCc1ccccc1)c1ccccc1 (some centres not stated),15.2%[8.59 µM],25.3%[8.59 µM]
CCCC=Cc1ccc(CN2C(C(C)C)C(=O)N(Cc3cn(Cc4ccco4)nn3)CCS2(=O)=O)cc1 (configuration not stated),-9.7%,?
COc1ccc(C(=O)NCCN2Cc3cc(C)ccc3OC(C)C2)c(OC)n1 (configuration not stated),-3.5%,2µM*
CCC[C@H]1CN(Cc2cccnc2)C(=O)[C@H]1CC(=O)Nc1ccc(Br)cc1,11.5%,27.8%
COc1ccc(C=CNC(=O)c2ccc(OC)cc2)cc1,3.4%[8.59 µM],17.8%[8.59 µM]
